# Active and inactive are the calls of the source. Rule as the data show it, unless noted: active = inhibition above about 28%; inactive = the rest.
# How the values were obtained:
# [1] = StAR promoter reporter inhibitors, counter-screen for LRH-1 inverse agonist project, cell-based, luminescence, high throughput (AID 651611); settings: StAR promoter luciferase reporter counterscreen, at 3.6 µM, stronger effect = higher value
# [2] = target: Nuclear receptor subfamily 5 group A member 2 (Homo sapiens) (UniProt O00482); assay: LRH-1 (NR5A2) inverse agonists, retest, confirmation, cell-based, luminescence (AID 651613; in the data active = inhibition above about 42%;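 also: HEK293T cells co-transfected with LRH-1 and StAR promoter luciferase reporter; 0% = vehicle wells and 100% = parental cells lacking receptor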); settings: cell-based LRH-1 luciferase reporter, inverse agonism; at 3.6 µM; stronger effect = higher value
# [3] = target: Steroidogenic factor 1 (Homo sapiens) (UniProt Q13285); assay: SF1 (NR5A1) inverse agonists, counter-screen for LRH-1 inverse agonist project, cell-based, luminescence, high throughput (AID 651614; in the data active = inhibition above about 44%;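 also: cells cotransfected with StAR promoter reporter and SF1 expression vector; 0% = vehicle on cells with receptor and 100% = vehicle on cells lacking receptor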); settings: cell-based SF1 luciferase reporter, at 3.6 µM, stronger effect = higher value
# [4] = VP16 transactivation reporter inhibitors, counter-screen for LRH-1 inverse agonist project, cell-based, luminescence, high throughput (AID 651615; in the data active = inhibition above about 33%); settings: Gal4-VP16 luciferase reporter cells, at 3.6 µM, stronger effect = higher value
# Chain of Nuclear receptor subfamily 5 group A member 2 (Homo sapiens) (O00482 whole entry, looked up): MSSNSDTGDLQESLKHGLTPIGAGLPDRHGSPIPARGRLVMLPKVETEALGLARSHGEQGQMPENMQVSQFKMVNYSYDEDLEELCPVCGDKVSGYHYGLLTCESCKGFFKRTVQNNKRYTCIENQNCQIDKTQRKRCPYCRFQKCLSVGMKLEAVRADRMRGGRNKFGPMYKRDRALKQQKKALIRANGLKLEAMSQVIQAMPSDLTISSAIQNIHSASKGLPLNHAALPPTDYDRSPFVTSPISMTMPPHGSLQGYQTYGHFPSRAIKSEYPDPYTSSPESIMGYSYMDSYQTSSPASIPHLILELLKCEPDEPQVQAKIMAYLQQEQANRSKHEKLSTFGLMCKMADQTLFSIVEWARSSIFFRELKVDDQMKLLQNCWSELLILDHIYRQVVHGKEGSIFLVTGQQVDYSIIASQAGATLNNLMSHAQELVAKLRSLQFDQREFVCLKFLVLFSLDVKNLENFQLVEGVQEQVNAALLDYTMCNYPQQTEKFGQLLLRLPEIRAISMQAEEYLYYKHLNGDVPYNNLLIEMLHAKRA
# Chain of Steroidogenic factor 1 (Homo sapiens) (Q13285 whole entry, looked up, the tested form may be a part): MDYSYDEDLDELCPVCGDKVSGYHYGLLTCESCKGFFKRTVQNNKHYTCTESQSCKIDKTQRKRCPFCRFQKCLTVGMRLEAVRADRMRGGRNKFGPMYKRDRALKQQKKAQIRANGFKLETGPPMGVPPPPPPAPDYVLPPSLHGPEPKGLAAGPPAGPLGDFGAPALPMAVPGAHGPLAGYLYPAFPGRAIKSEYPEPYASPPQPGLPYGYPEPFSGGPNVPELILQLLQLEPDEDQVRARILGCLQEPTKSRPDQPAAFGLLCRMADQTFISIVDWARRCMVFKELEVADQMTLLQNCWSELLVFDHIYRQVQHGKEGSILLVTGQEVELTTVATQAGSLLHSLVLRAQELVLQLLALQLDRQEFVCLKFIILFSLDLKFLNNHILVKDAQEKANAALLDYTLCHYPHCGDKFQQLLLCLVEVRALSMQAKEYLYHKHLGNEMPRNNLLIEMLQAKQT
Structure (SMILES),inhibition [1],inhibition [2],inhibition [3],inhibition [4]
O=[N+]([O-])c1ccc(N2CCN(Cc3ccccc3)CC2)c2c1no[n+]2[O-],63.5% (active),57.3% (active),63.1% (active),25.3% (inactive)
CCCOc1ccc(N)cc1N,11.1% (inactive),21.4% (inactive),27% (inactive),-3.38% (inactive)
COc1cc(-c2noc(C)c2/C=C/c2ccc(N)cc2)cc(OC)c1OC,64.6% (active),38.5% (inactive),55.2% (active),-29.3% (inactive)
CC(=O)Nc1cc(-c2ccccc2N(C)C)cn2c(-c3ccc(S(C)(=O)=O)cc3)cnc12,7.26% (inactive),49.8% (active),36.5% (inactive),-14.6% (inactive)
CCCc1cc(=O)oc2cc(OCC(=O)NCCc3c[nH]c4ccc(OC)cc34)ccc12,6.12% (inactive),28.9% (inactive),40.4% (inactive),-23.9% (inactive)
N#Cc1ccccc1NC(=O)c1ccccc1OCC(=O)Nc1ccc2c(c1)oc1ccccc12,13.3% (inactive),33.9% (inactive),23.9% (inactive),4.76% (inactive)
Oc1ccccc1-c1nc(NCC2CCCO2)c2ccccc2n1 (stereo unspecified),26.3% (inactive),66.2% (active),58% (active),-8% (inactive)
CC(C)[C@H](NC(=O)OCc1ccccc1)C(=O)OCC(=O)Nc1ccc(N2CCOCC2)cc1,10.9% (inactive),59.9% (active),59.2% (active),-0.29% (inactive)
CCCc1cc(=O)oc2cc(OCC(=O)NCc3ccccn3)ccc12,10.6% (inactive),55.5% (active),59.1% (active),-9.39% (inactive)

# — PubChem BioAssay
